Laboratory results reported in ChEMBL document CHEMBL1961873, “Compounds: GSK PKIS; Assays: Nanosyn kinase panel” (2012).

Legend:
[1] = target: Fibroblast growth factor receptor 4 (Homo sapiens) (UniProt P22455); conditions: at 1 µM;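 further: reported figure is the averaged percent inhibition of FGFR4, from the GSK PKIS kinase screening panel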
[2] = target: Tyrosine-protein kinase Fgr (Homo sapiens) (UniProt P09769); conditions: at 0.1 µM
[3] = target: Tyrosine-protein kinase Fgr (Homo sapiens) (UniProt P09769); conditions: at 1 µM
[4] = target: Vascular endothelial growth factor receptor 1 (Homo sapiens) (UniProt P17948); conditions: at 0.1 µM
Chain of Vascular endothelial growth factor receptor 1 (Homo sapiens) (P17948 whole entry): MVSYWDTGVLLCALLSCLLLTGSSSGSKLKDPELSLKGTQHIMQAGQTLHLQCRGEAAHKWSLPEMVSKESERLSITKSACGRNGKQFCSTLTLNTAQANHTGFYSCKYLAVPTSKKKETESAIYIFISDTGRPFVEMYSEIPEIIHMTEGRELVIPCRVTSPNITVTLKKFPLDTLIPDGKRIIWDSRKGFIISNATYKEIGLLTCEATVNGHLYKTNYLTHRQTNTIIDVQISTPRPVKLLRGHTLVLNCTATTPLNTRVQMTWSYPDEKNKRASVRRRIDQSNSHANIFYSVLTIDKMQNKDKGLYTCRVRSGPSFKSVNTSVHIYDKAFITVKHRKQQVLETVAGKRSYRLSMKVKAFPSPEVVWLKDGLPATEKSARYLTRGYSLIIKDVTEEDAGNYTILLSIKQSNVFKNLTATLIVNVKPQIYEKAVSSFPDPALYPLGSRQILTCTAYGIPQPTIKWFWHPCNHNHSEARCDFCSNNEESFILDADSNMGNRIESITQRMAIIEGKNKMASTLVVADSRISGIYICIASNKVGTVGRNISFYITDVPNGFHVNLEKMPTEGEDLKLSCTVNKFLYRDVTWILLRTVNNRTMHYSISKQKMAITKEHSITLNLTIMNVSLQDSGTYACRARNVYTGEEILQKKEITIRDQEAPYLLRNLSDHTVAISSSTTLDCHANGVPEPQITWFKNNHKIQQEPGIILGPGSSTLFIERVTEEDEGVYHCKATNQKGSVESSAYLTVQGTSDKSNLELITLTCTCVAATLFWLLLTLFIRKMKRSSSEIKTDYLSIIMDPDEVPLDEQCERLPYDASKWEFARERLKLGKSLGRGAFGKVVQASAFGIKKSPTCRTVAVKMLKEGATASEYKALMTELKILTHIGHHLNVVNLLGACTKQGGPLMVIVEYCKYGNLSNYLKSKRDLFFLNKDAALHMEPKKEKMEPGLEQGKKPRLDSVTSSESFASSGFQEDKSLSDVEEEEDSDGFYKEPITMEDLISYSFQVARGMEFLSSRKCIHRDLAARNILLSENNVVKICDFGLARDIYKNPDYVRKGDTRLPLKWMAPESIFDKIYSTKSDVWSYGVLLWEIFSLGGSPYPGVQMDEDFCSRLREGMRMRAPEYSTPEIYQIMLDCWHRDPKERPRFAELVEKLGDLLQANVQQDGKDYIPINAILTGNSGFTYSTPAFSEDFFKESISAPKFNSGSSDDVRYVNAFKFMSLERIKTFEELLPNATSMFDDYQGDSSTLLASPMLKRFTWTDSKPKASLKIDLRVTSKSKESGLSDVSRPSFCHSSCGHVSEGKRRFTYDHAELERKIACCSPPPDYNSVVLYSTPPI

[5] = target: Vascular endothelial growth factor receptor 1 (Homo sapiens) (UniProt P17948); conditions: at 1 µM
[6] = target: Receptor-type tyrosine-protein kinase FLT3 (Homo sapiens) (UniProt P36888); conditions: at 0.1 µM
[7] = target: Receptor-type tyrosine-protein kinase FLT3 (Homo sapiens) (UniProt P36888); conditions: at 1 µM
[8] = tested on: T1, Receptor-type tyrosine-protein kinase FLT3 (Homo sapiens), P36888 [D835Y]; conditions: at 0.1 µM
T1 sequence (whole entry): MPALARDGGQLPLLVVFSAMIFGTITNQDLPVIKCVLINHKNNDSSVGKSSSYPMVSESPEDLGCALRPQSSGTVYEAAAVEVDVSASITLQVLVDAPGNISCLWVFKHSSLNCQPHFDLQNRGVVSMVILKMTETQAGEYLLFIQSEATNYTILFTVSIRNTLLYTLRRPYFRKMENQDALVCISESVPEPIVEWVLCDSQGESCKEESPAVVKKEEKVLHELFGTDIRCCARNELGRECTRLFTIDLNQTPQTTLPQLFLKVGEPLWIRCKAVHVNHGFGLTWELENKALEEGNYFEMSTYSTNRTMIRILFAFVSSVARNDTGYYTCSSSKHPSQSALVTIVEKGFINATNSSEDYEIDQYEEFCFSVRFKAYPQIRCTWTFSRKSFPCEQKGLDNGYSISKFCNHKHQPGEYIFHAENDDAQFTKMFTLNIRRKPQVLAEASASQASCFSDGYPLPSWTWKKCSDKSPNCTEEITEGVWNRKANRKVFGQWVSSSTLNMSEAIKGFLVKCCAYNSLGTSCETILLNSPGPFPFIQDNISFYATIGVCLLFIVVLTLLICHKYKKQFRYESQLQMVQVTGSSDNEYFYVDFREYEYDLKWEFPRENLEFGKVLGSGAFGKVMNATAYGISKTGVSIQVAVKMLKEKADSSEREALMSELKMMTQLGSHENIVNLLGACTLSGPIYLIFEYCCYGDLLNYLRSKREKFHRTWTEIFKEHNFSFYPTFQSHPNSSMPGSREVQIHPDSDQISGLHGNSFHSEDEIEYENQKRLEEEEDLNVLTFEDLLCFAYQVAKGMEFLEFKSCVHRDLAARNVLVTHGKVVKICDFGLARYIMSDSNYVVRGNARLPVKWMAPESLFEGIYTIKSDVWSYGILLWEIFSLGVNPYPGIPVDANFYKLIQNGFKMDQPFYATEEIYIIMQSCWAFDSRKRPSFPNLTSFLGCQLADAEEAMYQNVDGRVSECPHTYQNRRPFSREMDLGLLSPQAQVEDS

[9] = target: Non-receptor tyrosine-protein kinase TYK2 (Homo sapiens) (UniProt P29597); conditions: at 1 µM;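 further: values are mean percent inhibition of TYK2 kinase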
Chain of Non-receptor tyrosine-protein kinase TYK2 (Homo sapiens) (P29597 whole entry): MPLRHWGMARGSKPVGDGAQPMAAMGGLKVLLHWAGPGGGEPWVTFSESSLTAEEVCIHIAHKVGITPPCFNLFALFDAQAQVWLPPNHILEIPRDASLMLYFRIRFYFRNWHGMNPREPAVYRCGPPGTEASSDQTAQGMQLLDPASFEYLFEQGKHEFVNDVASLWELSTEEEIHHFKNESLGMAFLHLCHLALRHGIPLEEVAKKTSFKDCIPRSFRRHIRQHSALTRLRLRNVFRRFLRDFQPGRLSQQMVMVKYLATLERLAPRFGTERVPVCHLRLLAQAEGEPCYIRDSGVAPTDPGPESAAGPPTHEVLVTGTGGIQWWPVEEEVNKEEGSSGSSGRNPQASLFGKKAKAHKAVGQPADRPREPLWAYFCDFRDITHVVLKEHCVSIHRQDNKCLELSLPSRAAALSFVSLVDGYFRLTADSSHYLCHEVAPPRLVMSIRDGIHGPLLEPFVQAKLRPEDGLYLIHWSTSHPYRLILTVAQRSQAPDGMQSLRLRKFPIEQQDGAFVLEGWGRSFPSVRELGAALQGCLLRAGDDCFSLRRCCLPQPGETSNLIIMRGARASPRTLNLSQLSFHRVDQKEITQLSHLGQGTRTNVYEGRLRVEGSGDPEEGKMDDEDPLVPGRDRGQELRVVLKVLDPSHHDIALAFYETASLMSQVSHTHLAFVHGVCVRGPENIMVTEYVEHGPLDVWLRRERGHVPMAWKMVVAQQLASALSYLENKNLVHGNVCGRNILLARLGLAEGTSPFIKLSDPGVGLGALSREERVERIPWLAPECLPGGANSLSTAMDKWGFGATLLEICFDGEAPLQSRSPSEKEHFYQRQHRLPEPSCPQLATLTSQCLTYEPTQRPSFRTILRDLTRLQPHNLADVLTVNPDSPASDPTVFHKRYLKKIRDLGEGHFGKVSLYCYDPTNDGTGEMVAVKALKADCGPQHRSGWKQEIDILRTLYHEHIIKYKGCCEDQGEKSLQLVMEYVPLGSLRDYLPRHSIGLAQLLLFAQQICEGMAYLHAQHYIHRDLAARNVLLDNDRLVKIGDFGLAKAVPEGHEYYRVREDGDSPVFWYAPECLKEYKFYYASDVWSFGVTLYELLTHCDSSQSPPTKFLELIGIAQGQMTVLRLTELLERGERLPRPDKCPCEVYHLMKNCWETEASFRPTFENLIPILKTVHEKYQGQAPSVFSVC

[10] = target: T2, Tyrosine-protein kinase receptor TYRO3 (Homo sapiens) (UniProt Q06418); conditions: at 0.1 µM;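 further: reported percentages are averaged inhibition values of TYRO3 kinase activity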
T2 sequence (whole entry): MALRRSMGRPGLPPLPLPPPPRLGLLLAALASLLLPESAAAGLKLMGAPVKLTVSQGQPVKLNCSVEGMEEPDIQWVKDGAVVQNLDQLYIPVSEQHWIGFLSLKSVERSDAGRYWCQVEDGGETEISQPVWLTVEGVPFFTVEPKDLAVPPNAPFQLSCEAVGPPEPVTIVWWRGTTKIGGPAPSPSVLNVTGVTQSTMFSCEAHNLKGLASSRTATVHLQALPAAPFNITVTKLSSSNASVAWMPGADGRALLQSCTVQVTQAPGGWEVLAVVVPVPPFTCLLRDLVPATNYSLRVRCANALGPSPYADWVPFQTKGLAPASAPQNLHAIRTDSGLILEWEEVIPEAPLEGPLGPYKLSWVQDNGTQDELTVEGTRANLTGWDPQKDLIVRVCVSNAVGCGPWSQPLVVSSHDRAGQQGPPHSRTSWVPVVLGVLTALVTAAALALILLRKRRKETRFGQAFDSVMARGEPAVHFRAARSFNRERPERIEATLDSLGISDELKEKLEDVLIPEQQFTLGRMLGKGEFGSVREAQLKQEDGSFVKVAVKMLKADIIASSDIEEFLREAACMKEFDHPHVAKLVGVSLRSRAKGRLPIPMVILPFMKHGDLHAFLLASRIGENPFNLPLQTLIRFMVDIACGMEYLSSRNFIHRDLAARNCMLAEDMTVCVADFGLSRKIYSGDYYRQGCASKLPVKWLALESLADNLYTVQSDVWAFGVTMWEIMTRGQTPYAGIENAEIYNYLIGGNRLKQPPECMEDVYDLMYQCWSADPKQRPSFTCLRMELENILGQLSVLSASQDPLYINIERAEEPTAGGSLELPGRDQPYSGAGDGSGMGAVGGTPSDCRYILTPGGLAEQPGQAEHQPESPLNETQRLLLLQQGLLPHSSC

Chain of Tyrosine-protein kinase Fgr (Homo sapiens) (P09769 2-529 limits assumed): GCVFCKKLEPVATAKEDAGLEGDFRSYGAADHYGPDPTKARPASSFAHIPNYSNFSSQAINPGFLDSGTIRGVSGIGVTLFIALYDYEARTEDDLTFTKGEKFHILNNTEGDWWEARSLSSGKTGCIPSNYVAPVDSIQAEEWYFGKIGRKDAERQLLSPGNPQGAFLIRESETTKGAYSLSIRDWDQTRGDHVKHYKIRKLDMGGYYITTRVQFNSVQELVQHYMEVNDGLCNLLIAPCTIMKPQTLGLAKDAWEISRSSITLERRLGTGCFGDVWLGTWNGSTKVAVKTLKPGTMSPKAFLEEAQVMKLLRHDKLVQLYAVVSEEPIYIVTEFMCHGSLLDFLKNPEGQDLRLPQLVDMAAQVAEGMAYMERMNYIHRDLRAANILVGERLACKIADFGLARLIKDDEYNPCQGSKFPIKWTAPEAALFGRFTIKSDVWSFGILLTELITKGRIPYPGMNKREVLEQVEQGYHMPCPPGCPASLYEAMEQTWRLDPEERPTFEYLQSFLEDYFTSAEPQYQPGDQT
Chain of Fibroblast growth factor receptor 4 (Homo sapiens) (P22455 22-802 limits assumed): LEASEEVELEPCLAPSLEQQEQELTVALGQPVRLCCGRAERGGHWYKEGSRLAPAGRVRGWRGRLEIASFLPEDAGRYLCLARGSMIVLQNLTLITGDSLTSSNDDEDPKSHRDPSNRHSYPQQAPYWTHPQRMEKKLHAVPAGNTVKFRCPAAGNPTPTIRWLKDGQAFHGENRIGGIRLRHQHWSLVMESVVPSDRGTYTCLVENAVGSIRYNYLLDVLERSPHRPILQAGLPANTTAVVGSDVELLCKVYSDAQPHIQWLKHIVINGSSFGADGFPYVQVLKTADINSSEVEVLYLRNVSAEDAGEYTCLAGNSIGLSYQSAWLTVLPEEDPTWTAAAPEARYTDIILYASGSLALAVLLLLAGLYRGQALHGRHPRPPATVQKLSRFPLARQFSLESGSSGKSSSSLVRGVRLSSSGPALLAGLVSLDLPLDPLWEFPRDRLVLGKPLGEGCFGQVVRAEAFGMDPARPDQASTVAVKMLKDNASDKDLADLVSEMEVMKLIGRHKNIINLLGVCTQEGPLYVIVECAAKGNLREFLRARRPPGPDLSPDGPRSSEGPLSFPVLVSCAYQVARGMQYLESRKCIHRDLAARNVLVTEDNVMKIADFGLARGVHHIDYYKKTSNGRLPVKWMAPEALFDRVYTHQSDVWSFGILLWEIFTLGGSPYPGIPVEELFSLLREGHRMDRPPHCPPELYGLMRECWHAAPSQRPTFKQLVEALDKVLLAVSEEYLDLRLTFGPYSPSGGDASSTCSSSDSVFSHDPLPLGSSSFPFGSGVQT

Row | SMILES | inhibition [1] [%] | inhibition [2] [%] | inhibition [3] [%] | inhibition [4] [%] | inhibition [5] [%] | inhibition [6] [%] | inhibition [7] [%] | inhibition [8] [%] | inhibition [9] [%] | inhibition [10] [%]
1 | CCn1c(-c2nonc2N)nc2c(C#CC(C)(C)O)nc(OC[C@@H](N)c3ccccc3)cc21 | 0.19 | 5 | 10.2 | 5.16 | 33.9 | -0.98 | -0.75 | -1.79 | 0.35 | -0.52
2 | CCN1CCC(CC(=O)Nc2n[nH]c3nc(-c4cccs4)c(Br)cc23)CC1 | 1.97 | -0.94 | 0.5 | 0.44 | 3.83 | -0.9 | 9.19 | 3.26 | 2.37 | -1.49
3 | CS(=O)(=O)CCNCc1ccc(-c2ccc3ncnc(Nc4ccc(OCc5ccccc5)c(Cl)c4)c3c2)o1 | 0.28 | 2.49 | 11.5 | -0.51 | 0.52 | 1.48 | 2.75 | -3.65 | 1.7 | 0.02
4 | COC(=O)Nc1nc2cc(Oc3ccc(NC(=O)Nc4cccc(C(=O)O)c4)cc3)ccc2[nH]1 | -1.22 | 3.78 | 6.34 | 3.38 | 8.22 | 1.16 | 5.75 | 3.31 | -0.42 | 0.5
5 | CCn1c(-c2nonc2N)nc2cnc(Oc3cccc(NC(=O)c4ccc(OCCN5CCOCC5)cc4)c3)cc21 | 2.48 | 4.08 | 5.54 | 0.64 | 2.14 | 0.9 | 3.19 | -3.34 | -1.28 | 3.27
6 | CCn1c(-c2nonc2N)nc2c(C#CC(C)(C)O)nc(CN3CCCC3)cc21 | 1.16 | -1.03 | 3.81 | -1.48 | 3.78 | -1.67 | -0.42 | -4.71 | -0.89 | 0.06
7 | COc1cc2ncn(-c3cc(O[C@H](C)c4ccccc4Cl)c(C(N)=O)s3)c2cc1OC | 8.7 | 8.54 | 17.3 | 4.8 | 26.2 | 6.07 | 24.8 | 5.85 | -0.12 | 7.57
8 | CC1=C(C(=O)Nc2ccc3[nH]ncc3c2)C(c2ccc(Cl)c(Cl)c2)CC(=O)N1 (stereo not given) | 8.43 | 1.97 | 6.08 | 0.2 | 2.26 | 1.43 | 1.54 | -2.38 | 3.29 | 1.69
9 | Fc1cccc(COc2ccc(Nc3ncnc4sc(-c5cccs5)cc34)cc2Cl)c1 | 3.41 | 1.43 | 3.69 | -0.58 | 3.56 | 0.38 | 3.27 | -2.12 | 1.15 | 0.54
10 | COc1ccccc1Nc1ncc(-c2ccccc2)o1 | 0.7 | 5.21 | 12.1 | 4.3 | 16.4 | 61 | 87.2 | 5.09 | -0.92 | 1.91
11 | CCCN1CCC(Oc2cc(Nc3nc(Nc4cccc(F)c4C(N)=O)c4cc[nH]c4n3)c(OC)cc2Cl)CC1 | 1.48 | 0.61 | 4.19 | -0.02 | 2.7 | 0.23 | 2.55 | -3.12 | 0.45 | -0.27
12 | Cc1cccc(-c2n[nH]cc2-c2ccc3ncccc3n2)n1 | 1.18 | 2.06 | 4.41 | 3.33 | 29.2 | -1.33 | -0.33 | -5.04 | 0.67 | 0.27
13 | CN1CCC(C(=O)Nc2n[nH]c3nnc(-c4ccccc4)cc23)CC1 | -0.57 | 5.18 | 4.46 | 0.44 | 2.94 | 2.28 | 1.88 | -4.39 | -0.97 | 2.36
14 | COc1ccc(-c2nn3ncccc3c2-c2ccnc(Nc3ccc(Cl)c(C(F)(F)F)c3)n2)cc1 | 0.98 | 5.75 | 16.9 | -1.35 | 1.63 | -0.69 | 1.14 | -1.91 | 1.02 | 0.79
15 | N#Cc1c(NC(=O)c2cccc3ccccc23)sc2c1CCCC2 | -0.35 | 1.53 | 5.24 | -0.49 | 0.41 | 2.28 | 2.23 | 3.1 | -3.92 | 2.98
16 | c1cnn2ncc(-c3ccnc(Nc4ccc5c(c4)OCCO5)n3)c2c1 | 4.77 | 4.29 | 14.5 | 8.17 | 20.5 | 29.5 | 75.7 | 9.31 | 12.8 | 5.88
17 | O=C1NC(=O)C(c2cccc(Cl)c2)=C1Nc1ccc(O)c(Cl)c1 | 2.43 | -2.2 | 3.74 | 0.72 | 1.36 | -1.02 | 0.95 | -6.93 | 20 | -0.43

Row | SMILES | inhibition [1] [%] | inhibition [2] [%] | inhibition [3] [%] | inhibition [4] [%] | inhibition [5] [%] | inhibition [6] [%] | inhibition [7] [%] | inhibition [8] [%] | inhibition [9] [%] | inhibition [10] [%]
18 | Cc1cc(O)cc(C)c1/C=C/c1cncc(-c2nn[nH]n2)c1 | 0.95 | 9.4 | 51.5 | 3.27 | 5.69 | 2.5 | 4.37 | -2.23 | -2.7 | 3.72
19 | COc1cc2ncn(-c3cc(OCc4ccccc4C(F)(F)F)c(C(N)=O)s3)c2cc1OC | -1.16 | 4.79 | 14.6 | 1.92 | 9.39 | 0.06 | 9.95 | 9.27 | -6.76 | 3.15
20 | NS(=O)(=O)c1cccc(-c2ccc3c(NC(=O)C4CC4)n[nH]c3c2)c1 | -0.5 | -1.55 | -0.19 | -1.03 | -0.85 | 0.61 | -0.59 | -3.17 | 1.94 | -0.52
21 | CNC(=O)c1cncc(/C=C/c2c(Cl)cccc2Cl)c1 | 1.17 | 3.11 | 21.3 | 0.03 | 4.61 | -0.33 | 2.17 | -3.3 | -3.44 | 1.91
22 | COc1ccc(-c2ccncc2)cc1C(N)=O | 1.48 | 3.69 | 4.6 | 2.23 | 2.25 | 5.04 | 2.52 | 4.29 | -3.25 | 1.12
23 | COc1cc(C)c(NC(=O)CN(C)C)cc1Nc1nc(Nc2cccc(F)c2C(N)=O)c2cc[nH]c2n1 | 1.48 | 0.83 | 2.7 | 2.27 | 0.42 | 1.69 | 4.08 | -5.02 | -1.61 | 2.82
24 | NC(=O)c1cccc(Nc2nccc(Nc3cccc4[nH]ncc34)n2)c1 | 6.94 | 53.6 | 76.7 | 2.24 | 29.2 | 6.63 | 48 | 10.4 | 39.1 | 9.98
25 | Cn1cc(C=C2C(=O)Nc3cccnc32)c2ccccc21 | 14.1 | 7.5 | 44 | 1.42 | 13.1 | 20.3 | 66.2 | 32.7 | 0.73 | 2.36
26 | Fc1cccc(COc2ccc(Nc3ncnc4cc(-c5ccc[nH]5)sc34)cc2Cl)c1 | -3.31 | 3.74 | 11 | -0.98 | 1.18 | -0.44 | 2.33 | 2.49 | 0.5 | 2.87
27 | CC1=C(C(=O)Nc2ccc3[nH]ncc3c2)C(c2ccc(F)cc2)NC(=O)N1 (stereo not given) | 7.73 | 0.15 | 0.7 | -0.38 | 2.35 | 0.82 | 0.62 | -0.62 | 26.3 | 1.55
28 | COc1ccc(COc2ccc(Cc3cnc(N)nc3N)cc2OC)cc1 | 3.16 | -0.01 | 4.25 | 1.03 | 2.11 | -1.11 | 1.13 | -4.6 | 0.26 | 0.79
29 | Cc1ccc(NC(=O)c2ccnc(N3CCCC3)c2)cc1-c1ccc(C(=O)NCC2CC2)cc1 | -0.86 | 1.54 | 6.32 | -0.77 | 0.49 | 1.08 | 7.31 | -8.49 | -2.58 | 2.24
30 | O=C1Nc2ccc(C(=O)c3ccco3)cc2C1=Cc1cc(Cl)c(O)c(Cl)c1 | 7.04 | 2.46 | 11.6 | 1.07 | 4.42 | 1.69 | 12.7 | 4.82 | 26.4 | 1.96
31 | CC1=C(C(=O)Nc2ccc3[nH]ncc3c2)C(c2ccc3ccccc3c2)CC(=O)N1 (stereo not given) | 10.6 | 3.21 | 15.1 | 2.44 | 4.08 | 0.05 | 3.17 | 0.1 | 4.98 | 3.61
32 | Nc1nc(-c2ccc3c(c2)C(=Cc2cc(Br)c(O)c(Br)c2)C(=O)N3)cs1 | 3.96 | -0.02 | 5.44 | -0.63 | 0.2 | -3.03 | 0.66 | -2.57 | 2.43 | -0.46
33 | NS(=O)(=O)c1ccc(N/N=C2\C(=O)Nc3ccc(C(=O)NCCc4c[nH]cn4)cc32)cc1 | 2.39 | 4.54 | 19.1 | 2.21 | 10.7 | 7.03 | 23.4 | 8.84 | 0.3 | 5.07
